Source: PubChem BioAssay AID1259343 (VanderVen Lab, College of Veterinary Medicine, Cornell …, 2017)
The whole screen tested about 6,200 compounds, of which about 2,900 (47%) were called active. No stated cut-off is given here; in the data, active means inhibition above about 50%; inactive means the rest. The set was probably picked from earlier hits. This is one part of the list.

Test: Mycobacterium tuberculosis growth inhibition, primary screen (AID 1259343)
Conditions: inhibition: at 10 µM, hits give high values; outcome: 10 uM

| Structure (SMILES) | inhibition |
| --- | --- |
| O=S(=O)(Nc1cccc(F)c1)c1cc(Br)ccc1Br | 29.6% (inactive) |
| CC1(Cc2ccccc2Cl)C(=O)Nc2c(Cl)ccc(Cl)c21 (stereo unspecified) | 20.4% (inactive) |
| O=C(COC(=O)c1ccco1)Nc1ccc2ccccc2c1 | 39.6% (inactive) |
| Clc1ccc(Cn2ncc3c(N4CCCC4)ncnc32)cc1 | 65.3% (active) |
| CCc1cc(=O)[nH]c(-n2nc(C)cc2NC(=O)c2cccc(OC)c2OC)n1 | 102% (active) |
| N#CCCSc1nc2ccc([N+](=O)[O-])cc2s1 | 52% (active) |
| CCc1nnc(NC(=O)C2CC2)s1 | 68.7% (active) |
| CCc1ccc(N2C(=O)C3N=NN(Cc4ccccc4)C3C2=O)cc1 (stereo unspecified) | 93.5% (active) |
| Cc1cc(C)cc(Oc2cc(-n3nc(C)cc3C)ncn2)c1 | 65.7% (active) |
| CC1(C)C(=O)C=C[C@@]2(C)C1C[C@@H](O)[C@]1(C)C2CC[C@@]2(C)[C@H](c3ccoc3)OC(=O)[C@H]3O[C@]321 (stereo partly specified) | 67% (active) |
| Cc1cccc(OCCCn2c(=O)oc3ccc(C)cc32)c1 | 79.4% (active) |
| CCCc1nnc(NC(=O)CC(=O)Nc2ccccc2C(=O)O)s1 | 9.89% (inactive) |
| O=C(CC1C=CCC1)Nc1nc2c(Cl)c(Cl)ccc2s1 (stereo unspecified) | 48.5% (inactive) |
| O=c1ccc(-c2cccc([N+](=O)[O-])c2)nn1Cc1c(F)cccc1Cl | 21.1% (inactive) |
| CCOC(=O)c1c(C)c(C(=O)NC2CC(C)CC(C)(C)C2)c(C)n1CC (stereo unspecified) | 93.8% (active) |
| Cc1ccc(C(=O)Nc2cc(C)nn2-c2nc(C)cc(=O)[nH]2)cc1 | 101% (active) |
| CNC(=O)c1ccc(N2CC=C(c3ccc(O)cc3)CC2)nn1 | 91.4% (active) |
| Oc1c(C(c2ccc(C(F)(F)F)cc2)N2CCOCC2)ccc2cccnc12 (stereo unspecified) | 104% (active) |
| CCCC(=O)Oc1c(S(=O)(=O)c2ccc([N+](=O)[O-])cc2)c(C)nn1-c1ccccc1 | 28.6% (inactive) |
| Clc1ccc(-n2cccc2CN2CCc3c([nH]c4ccccc34)C2c2ccccn2)nc1 (stereo unspecified) | 37.9% (inactive) |
| CC1(C)CC(=O)CC(=NNC(=S)NC2CCCCC2)C1 | 34.4% (inactive) |
| S=C(Nc1ccc2c(c1)OCO2)Nc1ccccc1Cl | 19.5% (inactive) |
| Cc1ccc(C(=O)Nc2ccc(CN3CCN(C)CC3)c(C(F)(F)F)c2)cc1C#Cc1cnc2cccnn12 | 62.5% (active) |
| O=S(=O)(Nc1ccc(Br)cc1F)c1cccs1 | 31.8% (inactive) |
| CN(Cc1ccc(C#N)cc1)C(=O)CCc1ccc(C(C)(C)C)cc1 | 74.3% (active) |
| CC1Cc2ccccc2N1CCNC(=O)c1cc(Cl)ccc1F (stereo unspecified) | 8.76% (inactive) |

| Structure (SMILES) | inhibition |
| --- | --- |
| CC(C)(C)c1csc(NC(=O)C23CC4CC(CC(C4)C2)C3)n1 | 61.1% (active) |
| Cc1cc(Oc2ccc(C(=O)O)cn2)ccc1C(C)C | 59.3% (active) |
| CCc1ccc(CN(C)C(=O)c2cc(COc3ccc(-n4cncn4)cc3)on2)cc1 | 36.7% (inactive) |
| CC(C)(C)c1nc(CNC(=O)Cc2ccc(Cl)cc2)no1 | 27.8% (inactive) |
| CCN=c1scc(-c2ccc(OC(F)F)cc2)n1N=Cc1ccc2c(c1)OCO2 | -4.29% (inactive) |
| O=C(COc1ccc(Cl)cc1)N1CCC(c2nc(-c3ccc(Cl)cc3F)no2)CC1 | 64.9% (active) |
| COC(C)c1ccc(-c2ccc(NC(=O)CN)c(F)c2)cc1 (stereo unspecified) | 70.7% (active) |
| Brc1ccc(-c2ccc(CN3CCNCC3)s2)cc1 | 73.8% (active) |
| O=C(Nc1ccc(Oc2ccccc2)cc1)C1CC(=O)N(C2CC2)C1 (stereo unspecified) | 66.1% (active) |
| Cc1nnsc1C(=O)N1CCCC(C(=O)Nc2cccc(-c3ccc(F)cc3)c2)C1 (stereo unspecified) | 17.2% (inactive) |
| Clc1cccc(Cl)c1CSc1nnc(-c2ccc3c(c2)OCO3)o1 | 63.3% (active) |
| Cc1nonc1CN(C)C(=O)c1coc(COc2cccc(C(F)(F)F)c2)n1 | 22.3% (inactive) |
| O=C(O)Cc1ccc([N+](=O)[O-])cc1Sc1ccc(Cl)cc1 | 54.2% (active) |
| O=C(C1c2ccccc2Oc2ccccc21)N(C(=O)N1CCCCC1)c1ccccc1 | 3.02% (inactive) |
| COC(=O)C1=C(C(=O)OC)C2=S(SC(c3ccc(OC)cc3)=C2)S1 (stereo unspecified) | 7.91% (inactive) |
| CC(NC(=O)COc1ccc(C(F)(F)F)cc1)c1cccc(F)c1 (stereo unspecified) | 9.32% (inactive) |
| O=C(CN1CCN(S(=O)(=O)N2CCCCCC2)CC1)Nc1ccc2ccccc2c1 | 3.56% (inactive) |
| Cc1cc(Cl)ccc1OC(C)c1nnc(SCCC2CCCCC2)o1 (stereo unspecified) | 10.5% (inactive) |
| N#Cc1ccc(OCC(O)Cn2nnc(-c3ccc(Cl)cc3)n2)cc1 (stereo unspecified) | 49.3% (inactive) |
| COc1cccc(-n2cc(CN(C)Cc3cc4ccccc4[nH]3)cn2)c1 | 41.5% (inactive) |
| COC(=O)CCn1c(=O)c2c(nc3n(CCc4ccccc4)c(C)cn23)n(C)c1=O | 2.78% (inactive) |
| Nc1nc(CSc2nnc(C3CC3)n2C2CC2)nc(Nc2ccc(F)cc2)n1 | -0.78% (inactive) |
| Oc1c(C(c2ccc(Br)cc2)N2CCCC2)ccc2cccnc12 (stereo unspecified) | 77.3% (active) |
| CCCCN(C)S(=O)(=O)c1ccc(NC(=O)c2ccc(OC)nc2)cc1 | 88% (active) |
| CCNC(=O)NC(=O)C(C)Sc1nnc(Nc2ccc(C)cc2)s1 (stereo unspecified) | 99.2% (active) |
| S=C(NC1Cc2ccccc2C1)N1CCCC1 | 14.2% (inactive) |

| Structure (SMILES) | inhibition |
| --- | --- |
| O=C(Nc1nc(-c2ccco2)c(-c2ccco2)s1)c1cnccn1 | -27.4% (inactive) |
| COc1ccc(S(=O)(=O)Nc2ccc3c(c2)OC(F)(F)O3)cc1 | 33% (inactive) |
| O=C(c1ccco1)N1CCC(Cc2ccc(F)cc2)CC1 | 86.8% (active) |
| COC(=O)CCc1c(C)nc2c(c(-c3ccco3)nn2C2CCS(=O)(=O)C2)c1C (stereo unspecified) | 24.9% (inactive) |
| FC(F)(F)c1ccc(C2C=C(c3cccs3)Nc3nnnn32)cc1 (stereo unspecified) | 87.3% (active) |
| OCC1(Cc2ccccc2)CCCN(c2ccc(-c3ccccc3)nn2)C1 (stereo unspecified) | 23.4% (inactive) |
| CC(C)Oc1ccc(C(=O)Nc2ccc3c(c2)oc(=O)n3C)cn1 | 92.7% (active) |
| Cc1ccc(C(=O)N2CCC(c3ccc(F)cc3)CC2)s1 | 33.5% (inactive) |
| CC(C)c1csc(CN2CCC(C(=O)Nc3cccc(-c4ccco4)c3)CC2)n1 | inactive |
| CNC(=O)C(C#N)C(=O)c1sc(-c2ccc(Cl)s2)nc1C (stereo unspecified) | 54.5% (active) |
| FC(F)(F)c1cccc(CSc2ncnc3ccccc23)c1 | 38.1% (inactive) |
| Cc1cccc(-c2ccc(NC(=O)C3CCN(C(=O)CC4=CCCCC4)CC3)cc2)c1 | 90.9% (active) |
| Cc1nc(-n2nc(-c3cccs3)cc2NC(=O)CCC2CCCC2)[nH]c(=O)c1C | 101% (active) |
| O=[N+]([O-])c1cc(S(=O)(=O)Oc2cccc(Cl)c2Cl)ccc1Cl | -21.3% (inactive) |
| COc1ccc(OCCNc2ccccc2-c2nn[nH]n2)cc1 | 22.1% (inactive) |
| O=C(Nc1ccc(Oc2ccccc2F)cc1)C1CCN(C(=O)C2=CCCC2)CC1 | 90.8% (active) |
| CN(Cc1ccc(Cl)s1)S(=O)(=O)c1ccc(Cl)cc1 | 73.6% (active) |
| COc1ccc(C(=O)NCCCn2cccn2)cc1OC1CCN(C(C)=O)CC1 | 17.6% (inactive) |
| Nc1nc(-c2ccc(I)cc2)cs1 | inactive |
| Cc1cc(=O)[nH]c(-n2nc(-c3cccs3)cc2NC(=O)C2CCCCC2)n1 | 100% (active) |
| OCC1(CCOc2ccccc2)CCN(c2ncnc3sccc23)CC1 | 20.1% (inactive) |
| Cc1cccc2nc(COc3ccc4ccccc4c3Br)cn12 | 41.5% (inactive) |
| CCOC(=O)C1(CCOc2ccccc2)CCN(Cc2cc3ccccc3[nH]2)CC1 | inactive |
| O=C(Nc1ccc(Oc2ccccc2)nc1)C1CCN(C(=O)c2cnsn2)CC1 | 93.8% (active) |
| COc1ccc(C)cc1C(=O)Nc1ccc(N2CCCCC2)nc1 | 2.05% (inactive) |
| CN(C)c1ccc(-c2nc3c(C(=O)NNc4cccc(Cl)c4)cccc3[nH]2)cc1 | 85.1% (active) |

| Structure (SMILES) | inhibition |
| --- | --- |
| CCc1c(C)nc(-n2nc(C)cc2NC(=O)c2cc3ccccc3o2)[nH]c1=O | -38.5% (inactive) |
| CC1(C(=O)Nc2ccc(F)c(-n3cccc3)c2)CCOCC1 | 49.2% (inactive) |
| O=c1[nH]c(=S)[nH]nc1-c1ccc(F)c(F)c1 | 80.3% (active) |
| O=C(Oc1ccc2oc(=O)sc2c1)C1CCCCC1 | 75.1% (active) |
| CCCc1cc(=O)[nH]c(SCCOc2ccc(OCC)cc2)n1 | -6.11% (inactive) |
| CCCCNC(=O)c1ccc(C)c(OCC)c1 | -17.8% (inactive) |
| OCC#CCSc1ncnn1-c1ccccc1 | -60.2% (inactive) |
| O=C(Nc1ccc(Oc2ccccc2)nc1)C1CCN(C(=O)C2=CCCC2)CC1 | 44% (inactive) |
| O=[N+]([O-])c1ccc2[nH]c(=S)sc2c1 | -16.1% (inactive) |
| Fc1ccc(Oc2cc(Cl)ncn2)cc1 | 73.1% (active) |
| Cc1ccc(S(=O)(=O)c2ccc([N+](=O)[O-])o2)cc1 | 102% (active) |
| CN(C)C(=O)CSc1nnc(-c2ccc(Cl)cc2)n1C | 0.36% (inactive) |
| FC(F)(F)c1cnc(NCc2ccc3c(c2)OCCO3)c(Cl)c1 | 25.7% (inactive) |
| CC(C)NC(=O)Nc1cccc(C(=O)Nc2ccc(C(C)C)cc2)c1 | 35.6% (inactive) |
| N#Cc1c(SCc2ccccc2Cl)sc2c(=O)[nH]c(=O)[nH]c12 | 67.2% (active) |
| CC1(C)CN(CC(=O)NCC(=O)N2CCCC2)c2cccc(Cl)c21 | -12.8% (inactive) |
| CC(=O)NS(=O)(=O)c1ccc(N)cc1 | 60.2% (active) |
| Cc1ccccc1CSc1nc2c(c(=O)n1C)SCC2 | 45.6% (inactive) |
| COc1ccc(N=Cc2cc([N+](=O)[O-])ccc2OC(F)F)cc1 | 79.9% (active) |
| Cc1oc2cc(OC(C)C)ccc2c(=O)c1Oc1ccccc1 | 8.96% (inactive) |
| O=[N+]([O-])c1ccc(CON=Cc2ccc(OC(F)F)cc2)cc1 | 55.5% (active) |
| S=c1[nH]cc(-c2ccc(Cl)cc2)o1 | -9.85% (inactive) |
| COc1ccc(-c2c(O)c3c(OC)c4c(cc3oc2=O)OC(C)(C)C=C4)cc1 | 63.3% (active) |
